From PubChem BioAssay AID463190 (Sanford-Burnham Center for Chemical Genomics, 2010)
In all, about 330,000 compounds went through this assay and about 7,300 (2.2%) were called active. This is one part of a sample in which actives are shown more often than they occur. Unmarked numbers belong to inactive results.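 Rule for the calls: active = inhibition of at least 40%; inactive = the rest.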

Experiment: growth inhibition of tim10-1 ts yeast – luminescence, uHTS, primary screen (AID 463190);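 note: mutant grown at 25 °C; 0% = DMSO wells with yeast and 100% = wells holding no yeast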
Details: S. cerevisiae tim10-1 ts strain growth, BacTiter-Glo, 24 h; at 20 µM; active compounds read high
For `Cc1ccc(S(=O)(=O)N(Cc2cccc([N+](=O)[O-])c2)C(=O)N2CCN(C)CC2)cc1`, the inhibition was 26.5%. `COc1ccc(C)cc1S(=O)(=O)NCCc1ccccc1` showed an inhibition of 22.2%. In the case of `COc1ccc(C2CC(c3ccc(C)cc3)Nc3ncnn32)cc1` (centres undefined), the inhibition is reported as 31.2%. Work on `COc1ccc(NC(=O)COC(=O)CNC(=O)C2CCCCC2)cc1` yielded an inhibition of 4.06%. In the case of `CCS(=O)(=O)Nc1ccc(C2=NN(S(=O)(=O)c3ccc(F)cc3)C(c3ccco3)C2)cc1` (centres undefined), the inhibition is reported as 13.9%. With `COc1ccc2c(c1)C(NS(=O)(=O)OCC(Cl)(Cl)Cl)CCC2` (centres undefined) the inhibition was 45.1% (active). In the case of `CCCCN(CCCC)CC(O)Cn1c2ccccc2c(=O)c2ccccc21` (centres undefined), the inhibition is reported as 14.3%. `Cc1cccc(N(C)C(=O)CN2C(=O)COc3ccc(S(=O)(=O)N4CCCCCC4)cc32)c1` gave an inhibition of 25.2%. For `O=C(CCCN=C1NS(=O)(=O)c2ccccc21)OCC(=O)c1ccc(F)c(F)c1`, the inhibition was 11.8%. For `c1ccc(-c2cn3c(n2)CCc2ccc4cccnc4c2-3)cc1`, the inhibition was 42% (active). For `S=c1[nH]nc(-c2cccnc2)n1/N=C/C(Cl)=C\c1ccccc1`, the inhibition was 41.6% (active). `COc1ccc(C(=O)OCC(=O)c2ccc(Cl)s2)c(OC)c1OC` gave an inhibition of 6.36%. With `CCOc1ccc(C(C)=O)cc1CSc1nnc(-c2ccncc2)n1CCOC` the inhibition was 22.6%. With `COc1ccc2nc(N3CCN(C(=O)c4ccc([N+](=O)[O-])o4)CC3)sc2c1` the inhibition was 42.2% (active). `Cn1cc(CN2CCCCC2c2ccccn2)c(-c2ccc3c(c2)OCCO3)n1` (centres undefined) showed an inhibition of 9.13%. With `CCc1nn(CCCC(=O)NCc2ccc(C)cc2)c(=O)c2cc3occc3n12` the inhibition was 31.1%. `CC(Cc1cccs1)NC(=O)c1cccc(Cl)c1` (centres undefined) gave an inhibition of 21.4%. In the case of `Cc1ccccc1CC1(CO)CCCN(C(=O)c2cc(-c3ccccc3)no2)C1` (centres undefined), the inhibition is reported as 42.6% (active). `COC(C(=O)NCc1ccccc1C)c1ccccc1` (centres undefined) showed an inhibition of -2.01%. For `Oc1c(CN2CCCC2)cc(COCc2ccccc2)c2cccnc12`, the inhibition was 14.6%. Work on `CCc1nnc(NC(=O)CSc2nnc(-c3ccncc3)n2Cc2ccccc2)s1` yielded an inhibition of 10.1%. In the case of `O=C(/C=C/c1ccc(Cl)c([N+](=O)[O-])c1)c1cccnc1`, the inhibition is reported as 46.1% (active). In the case of `Cc1nc(-c2ccc([N+](=O)[O-])cc2)c(-c2ccccc2)o1`, the inhibition is reported as 14.6%. With `O=C1Oc2ccccc2C(=O)/C1=C/c1ccccc1O` the inhibition was 62.2% (active). Molecule `CCCCC[C@H]1CN(C2CCCCC2)C(=O)[C@@H]1CC(=O)NCc1ccc(OC)cc1` has an inhibition of 17.9%. Work on `COc1ccc(OCC(=O)NNC(=O)C2CCC2)cc1` yielded an inhibition of -8.95%. With `O=C(O)c1cccnc1NC1CCCC1` the inhibition was -10.6%. In the case of `Cc1ccc(Nc2nc(-c3ccc(O)cc3O)cs2)nc1`, the inhibition is reported as 43.9% (active). `CCCCCCSc1nsc(N)n1` showed an inhibition of 26.2%. `COc1ccc(CCNC(=O)C(=O)Nc2ccc3nc4n(c(=O)c3c2)CCCCC4)cc1OC` gave an inhibition of 9.06%. Molecule `COc1cc(NC(=O)COC(=O)c2ccc([N+](=O)[O-])s2)cc(OC)c1OC` has an inhibition of 30.9%. `O=C(NOCc1ccccc1)c1cccc([N+](=O)[O-])c1` showed an inhibition of 21.3%. In the case of `CC(=O)NNC(=O)c1csc(Cc2c(Cl)sc3ccc(Cl)cc23)n1`, the inhibition is reported as 23.3%. Work on `COc1ccc(S(=O)(=O)N2CCN(CC(=O)N3CCOCC3)CC2)cc1OC` yielded an inhibition of -6.09%. With `Cc1ccc(C(=O)NC2CCN(C(=O)Nc3ccccc3Cl)CC2)cc1` the inhibition was -3.39%. In the case of `Cc1ccc(NC(=O)CCOc2ccccc2)cc1S(=O)(=O)Nc1ccccc1Cl`, the inhibition is reported as 43.7% (active). For `O=c1c2ccccc2nc(N/N=C/c2ccccc2)n1O`, the inhibition was 12.3%. For `CCOC(=O)Cc1csc(SCC(=O)NC(C)C23CC4CC(CC(C4)C2)C3)n1` (centres undefined), the inhibition was 43.5% (active). `CCOC(=O)c1ccc(N2C(=O)CC(N3CC(C)OC(C)C3)C2=O)cc1` (centres undefined) gave an inhibition of 29.9%. Molecule `O=C(COc1ccccc1)Nc1ccc(F)cc1` has an inhibition of 12.1%. `COc1ccc(CNC(=O)C2(CC3CC(c4ccccc4)=NO3)CCN(C(=O)c3cccc(O)c3)CC2)cc1` (centres undefined) showed an inhibition of 2.25%. `CN(CC(=O)O)C(=O)c1ccccc1` showed an inhibition of -0.243%. `COc1cc(/C=N/NC(=O)c2ccc(N3CCCC3=O)cc2)ccc1O` showed an inhibition of 13.5%. `CCc1ccc(NC(=O)NC(C)c2ccc3c(c2)OCO3)cc1` (centres undefined) showed an inhibition of 2.45%. `CS(=O)(=O)c1ccc(Cl)c(NC(=O)COC(=O)c2cccc(S(=O)(=O)N3CCCC3)c2)c1` showed an inhibition of -30.8%. Work on `Cc1cc([N+](=O)[O-])nn1CCCC(=O)Nc1cccnc1Cl` yielded an inhibition of 16.8%. In the case of `S=C(NCc1cccnc1)Nc1ccc(Cl)cc1Cl`, the inhibition is reported as 15%. With `CC(=O)c1cc2c(cc1NC(=O)Cn1nc(-c3ccc(F)cc3)ccc1=O)OCO2` the inhibition was 16.5%. `O=C1COc2ccc(NC(=O)N3CCN(c4ccc(F)cc4)CC3)cc2N1` gave an inhibition of -1.3%. Work on `CN(C)CCN(C(=O)C1CCCCC1)c1nc2cc3c(cc2s1)OCO3` yielded an inhibition of 16.1%. `CCOc1ccc(NC(=O)N(CCC(C)C)C(C)c2ccco2)cc1` (centres undefined) gave an inhibition of 15.1%. With `CCOc1ccc(NC(=O)c2ccccc2NS(C)(=O)=O)cc1` the inhibition was -4.15%. In the case of `CC(C)(C)NC(=O)NC(=O)COC(=O)CCC1CCCCC1`, the inhibition is reported as 40.3% (active). With `COc1ccc(CCNc2cc(C)nc3c(-c4ccc(Cl)cc4)c(C)nn23)cc1OC` the inhibition was 43.9% (active). With `COc1cc(/C=C2/C(=O)ON=C2C)ccc1OCc1ccccc1F` the inhibition was 49% (active). `CC(=O)Nc1nc2ccccc2n1Cc1ccc(C)cc1` gave an inhibition of 19%. With `Cc1ccc(CCNC(=O)C2CCN(S(=O)(=O)N3CCCC3)CC2)cc1` the inhibition was 4.68%. Molecule `O=C(NC1(C(F)(F)F)NC(=O)N(C2CCCCC2)C1=O)c1ccco1` (centres undefined) has an inhibition of 9.83%. Molecule `O=C(Nc1cccc(F)c1)NC1CCCc2ccccc21` (centres undefined) has an inhibition of 30.5%. For `O=C(CCc1ccccc1F)N1CCN(c2ccccc2)CC1`, the inhibition was 6.47%. In the case of `CCC(=O)Nc1cccc(C2=NOC3(C2)C[C@@H](C(N)=O)N(C(=O)c2cc([N+](=O)[O-])cc([N+](=O)[O-])c2C)C3)c1` (some centres undefined), the inhibition is reported as 9.39%. Molecule `CCc1cccc2c(C=C(C#N)C#N)cn(CC(=O)N3CCCCC3)c12` has an inhibition of 18%. `COc1ccc(NS(=O)(=O)c2ccc(Oc3c(C#N)cccc3C#N)cc2)cc1` showed an inhibition of -28.8%. In the case of `NS(=O)(=O)c1ccc(CCNC(=O)c2ccc([N+](=O)[O-])cc2[N+](=O)[O-])cc1`, the inhibition is reported as 2.98%.
